High-throughput results: PubChem, several laboratories
A selection: hits, their analogues and other compounds. The true share with any hit is near 4.8%.
hgDAF-12 ag: H. glycines DAF-12 receptor agonists, primary screen, cell-based, luminescence, HEK293, GAL4 fusion, UAS-luciferase; 370,000 tested, 1.8% active; Nuclear hormone receptor DAF-12 (Heterodera glycines), GAL4 fusion; HEK293 GAL4-hgDAF12 UAS-luciferase reporter, agonist luminescence; normalized to butyrate control; activation, % at 6.8 µM;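 active = activation above a cutoff set at the mean of all screened compounds plus 3 SD, cut at about 10% in these data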;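 also: 0% = DMSO wells and 100% = sodium butyrate wells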
DAX1 inh-1: DAX1 (NR0B1) inhibitors, primary screen, cell-based, HEK293, Gal4-DAX1, luciferase luminescence; Nuclear receptor subfamily 0 group B member 1 (Homo sapiens), P51843; HEK293 Gal4-DAX1 luciferase reporter; inhibition, % at 6.75 µM; 340,000 tested, 0.99% active;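 active = inhibition above the mean over all tested compounds plus 3 SD, cut at about 4.2% in these data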;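 also: 0% = DAX1-transfected cells with DMSO and 100% = empty-vector control cells with DMSO; inhibition shows as a rise in luminescence from relieved DAX1 repression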
Target sequence (P51843 207-470 limits assumed): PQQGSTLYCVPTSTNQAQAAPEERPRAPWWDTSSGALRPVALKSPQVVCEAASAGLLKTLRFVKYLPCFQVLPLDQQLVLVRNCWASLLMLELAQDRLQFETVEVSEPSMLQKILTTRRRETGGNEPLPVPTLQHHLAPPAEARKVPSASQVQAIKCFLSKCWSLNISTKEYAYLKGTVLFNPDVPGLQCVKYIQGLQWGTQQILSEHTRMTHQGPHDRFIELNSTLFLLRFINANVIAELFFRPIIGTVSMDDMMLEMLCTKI
hcDAF-12 act: H. contortus DAF-12 nuclear receptor activators, primary screen, cell-based, luminescence, HEK293, lit1-tk-luc reporter | AID 652067, 2013 | HEK293 hcDAF-12 lit1-tk-luc reporter; 0% DMSO, 100% Δ7-dafachronic acid | 370,000 tested, 1.4% active | activation, % at 6.8 µM;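 active = activation above the mean of all tested compounds plus 3 SD, cut at about 5.5% in these data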;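 also: 100% = response to 3 µM Δ7-dafachronic acid high control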
ssDAF-12 act: S. stercoralis DAF-12 nuclear receptor activators, primary screen, cell-based, luminescence, HEK293, GRIP1 co-expression, lit1-tk-luc; 370,000 tested, 1% active; activation, % at 6.8 µM; HEK293 ssDAF-12/GRIP1 lit1-tk-luc reporter; % of 3 µM dafachronic acid response;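 active = activation above the mean over all tested compounds plus 3 SD, cut at about 0.9% in these data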;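 also: 0% = DMSO-only wells and 100% = 3 µM delta7-dafachronic acid wells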
DAX1 inh-2: DAX1 (NR0B1) inhibitors on StAR promoter, primary screen, cell-based, luminescence, SF-1 (NR5A1), full-length DAX-1; HEK293T StAR-luciferase reporter, SF-1/DAX-1 repression relief; inhibition, % at 6.8 µM; 370,000 tested, 1.1% active; AID 652010, 2013;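 active = inhibition above the mean over all tested compounds plus 3 SD, cut at about 3.6% in these data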;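 also: 0% = DAX-1 cells with DMSO and 100% = cells lacking DAX-1 with DMSO; higher inhibition means more luminescence from relief of DAX-1 repression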
Rev-erbA mod: modulators of Rev-erb alpha DNA binding, primary screen, biochemical, FITC-DNA, fluorescence polarization, uHTS. 370,000 tested, 0.79% active. Rev-erbα–FITC-DNA binding, 90 min. activity, % at 10 µM;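 active = activity above about 14%, limit read from the data; passing the limit was not always enough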;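 also: 0% = DMSO wells with 35 nM protein and 100% = DMSO wells with 750 nM protein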
NR1D1 mod conf: modulators of Rev-erb alpha DNA binding, confirmation, biochemical, FITC-DNA, fluorescence polarization, single point. shares compounds with Rev-erbA mod. 90 min. activation, % at 25 µM. 3,000 tested, 61% active;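 active = activation at or above a set limit, or at least 3 SD above the negative control mean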;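 also: 0% = 35 nM protein with DMSO and 100% = 750 nM protein high control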
RORg counter: modulation of RORgamma DNA binding, dose response, counter-screen for Rev-erb alpha modulator project, biochemical, fluorescence polarization, FITC-DNA | shares compounds with Rev-erbA mod | purified RORgamma protein-FITC-DNA binding | IC50, µM | 910 tested, 8% active | AID 1259320, 2017;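 active = Compounds whose fitted half-maximal concentration for disrupting protein-DNA binding is below 10 micromolar; the record names Rev-erb in its text, so the target is in doubt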
Numbers without * were called inactive; i = inactive; · = no result given.

SMILES	hgDAF-12 ag	DAX1 inh-1	hcDAF-12 act	ssDAF-12 act	DAX1 inh-2	Rev-erbA mod	NR1D1 mod conf	others
COc1ccc(-c2cc(C(F)(F)F)n3ncc(C(=O)NCC4CCCO4)c3n2)cc1OC (stereo not drawn)	0.7	2.4	-0.8	-0.5	0.2	27.9*	30.9*
CCOC(=O)Cn1cc(CN2CCS(=O)(=O)N(Cc3ccc(C)cc3)C(C(=O)OC)C2)nn1 (stereo not drawn)	1.3	·	1.0	0.5	0.2	-6.1	·
CC(C)CN(CC(C)C)C(=O)c1ccc2c(c1)NC(=O)C(C)(C)O2	-1.9	·	-2.3	-1.3	0.4	-4.3	·
Cc1nc2ccc3nc(NC(=O)c4ccc5c(c4)OCCO5)sc3c2s1	3.5	0.4	3.2	-1.5	0.7	77.9*	39.2*	RORg counter=>40
CCc1ccc(Cn2c(=O)n(Cc3ccc(C(=O)NCCCOC)cc3)c(=O)c3ccccc32)cc1	0.2	·	0.7	-1.2	-0.1	3.9	·
O=c1oc2ccccc2cc1-c1cn2ccccc2n1	6.8	-3.7	3.5	-0.1	0.1	1.9	·
Cc1cc(-c2cccc([N+](=O)[O-])c2)nc2ccc3ccccc3c12	1.9	0.3	2.9	-0.7	0.3	37.7*	42.4*	RORg counter=i
Cc1cccc(OCC(=O)O/N=C(\N)c2ccccn2)c1	7.6	3.1	3.2	-0.5	1.4	5.2	·
O=C(NC1CCCCN(Cc2ccc(Cl)cc2)C1=O)c1ccccc1-c1ccc(Cl)c(Cl)c1 (stereo not drawn)	-1.1	·	1.1	-1.6	-0.1	6.6	·
COc1ccc(C2C3=C(CC(C)(C)CC3=O)N(C)C3=C2C(=O)CC(C)(C)C3)cc1	-1.4	-1.2	-1.5	-1.9	-1.1	-5.1	·
Cc1ccc(NC(=O)c2cc(C)no2)cc1	3.9	-0.3	1.1	-1.1	0.9	0.4	·
COCCCNC(=O)CSc1nnc(-c2ccncc2)n1-c1ccc(OC)cc1	1.1	·	-1.6	-1.7	-0.1	-2.8	·
Cc1cc(-c2ccccc2)nc2oc3c(c12)NC(=O)CN(c1ccccc1)C3=O	-1.0	0.5	-1.6	-1.1	-0.2	23.2*	35.0*	RORg counter=1.13*
CCOC(=O)c1cnc(SCC(=O)N2CCc3ccccc32)nc1N	-1.1	-0.2	1.7	-1.1	0.9	48.9*	7.4
CCn1ncc(Br)c1C(=O)Nc1cc(C(=O)OC)ccc1C(=O)OC	1.0	-0.1	0.7	0.6	0.8	44.8*	24.2*
Cc1cc(NC(=O)CSc2cc(C)c3ccccc3n2)no1	-1.4	0.0	-1.4	-0.9	-1.1	22.6*	3.8
CCCCNC(=O)C[C@H]1C[C@@]2(C(=O)OC)C(=C[C@H](C3CCCC3)O[C@@H]2C)N(CCc2ccc(OC)c(OC)c2)C1=O	-1.3	·	-2.5	-1.0	-1.1	3.2	·
O=C(Nc1ccc2c(c1)C(=O)NC2=O)c1cc(Cl)ccc1Cl	1.7	0.8	-1.4	-1.6	0.0	144.3*	120.8*	RORg counter=>40
CCN(CC)c1ccc2cc(-c3nc(-c4ccc(OC)cc4)cs3)c(=O)oc2c1	-0.1	·	-0.1	-0.3	1.2	40.4*	29.0*
Cc1ccccc1NC(=O)CSc1nc2cc3c(cc2cc1C)CCC3	2.4	-0.5	-0.6	-0.9	0.3	102.0*	23.4*
O=S1(=O)c2ccc(N3CCCC3)cc2Oc2ccccc2CN1Cc1cn(Cc2ccc(F)cc2)nn1	-3.6	·	-2.0	-0.9	-1.3	11.1	·
Cc1cc(=O)oc2c(C)cc(C(C)(C)C)cc12	-0.7	0.4	-0.9	-1.1	-0.8	27.5*	25.5*
COC(=O)N1C[C@H](OC(=O)c2ccc(-c3ccccc3)cc2)[C@H]2C[C@@H]1c1ccccc1O2	1.8	·	1.5	-0.8	0.3	0.9	·
CCn1c(Cc2cccs2)nnc1SCC(=O)Nc1ccccc1-c1ccccc1	0.3	·	-3.8	-1.4	-0.7	4.7	·
COC[C@@H]1CCCN1c1ccc2c(c1)OCCCN(C1CC1)S2(=O)=O	1.4	·	-2.4	-0.9	-0.9	1.7	·
SMILES	hgDAF-12 ag	DAX1 inh-1	hcDAF-12 act	ssDAF-12 act	DAX1 inh-2	Rev-erbA mod	NR1D1 mod conf	others
Cc1nc(-c2ccc3c(c2)OCO3)cs1	2.8	0.4	4.5	-0.4	0.3	3.8	·
CC(C)(O)c1ccccc1CC[C@@H](SC1(CC(=O)O)CC1)c1cccc(/C=C/c2ccc3ccc(Cl)cc3n2)c1	·	·	·	·	·	-2.5	·
COc1ccc(CNC(=O)CN2C(=O)C3CCCN3c3ncc(Cl)cc32)cc1 (stereo not drawn)	-3.6	1.5	-1.2	-1.5	-0.7	42.9*	36.3*
Cc1cc(C)c2c(n1)sc1c(-c3ccccc3)c(C#N)c(N)nc12	-2.4	-0.4	-2.5	-1.2	-0.9	23.1*	4.2
COc1cc(NC(=O)c2cccs2)c(C(=O)OCC(=O)c2cc(C)n(-c3ccccc3)c2C)cc1OC	-17.5	-2.2	-5.8	-3.2	-1.9	18.2	·
CN(CC1CCCN(CCc2ccccc2F)C1)C(=O)c1ccoc1 (stereo not drawn)	1.2	-0.7	1.2	-1.2	0.8	-1.4	·
Cc1ccc(N/N=C(\C#N)C(=O)c2ccsc2)cc1	2.3	0.3	0.1	-1.2	-0.4	-1.0	·
COc1cccc(N2CCN(CC(=O)NCc3c(F)cccc3F)CC2)c1	-2.2	·	-0.6	-1.1	-0.5	-6.0	·
C=CCSc1nc(-c2ccc3c(c2)OCO3)cc(C(F)(F)F)c1C#N	-1.2	-0.9	3.2	-0.1	-0.6	24.8*	20.3*
CC(C)C[C@@H]1COc2cc(Br)ccc2S(=O)(=O)N1Cc1cn(Cc2ccc(Cl)cc2)nn1	2.0	·	-1.6	-0.7	-0.1	-4.0	·
O=C1c2ccccc2C(c2nnnn2Cc2ccccc2)N1CCc1c[nH]c2ccccc12 (stereo not drawn)	8.9	·	0.2	-0.4	-3.3	19.9*	-5.2
COc1ccc(N2C(=O)c3cccc4c(N(C)CCO)ccc(c34)C2=O)cc1	2.5	0.0	-0.3	-1.0	-0.4	41.6*	36.5*	RORg counter=>40
COc1cccc(C2NC(=S)N(Cc3ccc(Br)cc3)C(C)=C2C(C)=O)c1 (stereo not drawn)	-3.0	·	-1.0	-0.8	-1.0	-6.5	·
COC(=O)[C@]12C[C@H](CC(=O)N3CCOCC3)C(=O)N(CCC3=CCCCC3)C1=C[C@H](C1CCCC1)O[C@@H]2C	-1.9	·	-1.5	-1.8	-0.3	-0.4	·
